Results on eight compounds are retold here after PubChem BioAssay (EPA / NIEHS).

Inconclusive results are not listed. Activity calls are given as the source filed them. The calls were made as follows, unless noted: active = hit-call score of the fitted dose curve at least 0.9, where 1 is the maximum; inconclusive = response in the unintended direction; inactive = score below 0.9.

Test [1] can be described thus: Tanguay_ZF_120hpf_NC_legacy: (Legacy) Oregon State University Tanguay Lab 120 Hour Post-fertilization zebrafish Assay for Notochord and Tail Malformation (AID 2283656). The essentials:
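Binary scoring of notochord distortion by brightfield microscopy; embryos dying were not scored. Wild-type Tropical 5D embryos, chorion removed, exposed singly and statically from 6 to 120 hpf, 28C, sealed, 0.64% DMSO.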

Read-out in test [2]: solute carrier (SLC10A1), SLC10A1 (gene 6554)
Briefly: LTEA_HepaRG_SLC10A1: Life Technologies and Expression Analysis (LTEA) Assay for solute carrier (SLC10A1) using HepaRG (AID 2283657; active = hit-call score of the fitted dose curve at least 0.9, where 1 is the maximum; inactive = score below 0.9). Conditions: mRNA level, 48 h; actives raise or lower the signal. The essentials:
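Cryopreserved HepaRG cells are thawed, plated and cultured 48 h; medium is then switched to serum-free induction medium and chemicals added (8 points, max 100 uM, 0.5% DMSO). After 48 h, RNA is isolated and SLC10A1 quantified by qRT-PCR.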

Read-out in test [3]: matrix metalloproteinase-1 (MMP1), MMP1 (gene 4312)
Briefly: LTEA_HepaRG_MMP1: Life Technologies and Expression Analysis (LTEA) Assay for matrix metalloproteinase-1 (MMP1) using HepaRG (AID 2283658; active = hit-call score of the fitted dose curve at least 0.9, where 1 is the maximum; inactive = score below 0.9). Conditions: mRNA level, 48 h; actives raise or lower the signal. Summed up:
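HepaRG, ~100,000 cells/well, 48 h pre-culture; serum-free induction medium; test chemical 8 conc (max 100 uM, half-log), duplicate, 48 h; 0.5% DMSO; qRT-PCR MMP1, housekeeping-normalized; gain/loss fit vs DMSO.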

Read-out in test [4]: Broad substrate specificity ATP-binding cassette transporter ABCG2 (Homo sapiens) (UniProt Q9UNQ0)
Kind of test: CLD_ABCG2_6hr: CellzDirect (CLD) Gene Expression Assay for ABC Transporter (ABCG2) at 6 hours (AID 2283660). The essentials: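 ABCG2 mRNA induction measured by qNPA chemiluminescence in human primary hepatocyte cultures, 6 h post-dose. Chemicals tested at several concentrations against a 0.2% DMSO vehicle; positive-direction fit relative to DMSO.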

Read-out in test [5]: alkyl and aryl transferase (GSTA2), GSTA2 (gene 2939)
Briefly: CLD_GSTA2_6hr: CellzDirect (CLD) Gene Expression Assay for alkyl and aryl transferase (GSTA2) at 6 hours (AID 2283666). Summed up: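 GSTA2 transcript induction at 6 h, quantified by nuclease protection (qNPA) with chemiluminescent detection, in human liver primary hepatocytes exposed to several compound concentrations with 0.2% DMSO as baseline; phase-contrast morphology annotated apparent cytotoxicity.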

A short description of test [6]: Tanguay_ZF_120hpf_TR_legacy: (Legacy) Oregon State University Tanguay Lab 120 Hour Post-fertilization zebrafish Assay for Touch Response (AID 2283667). The essentials:
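Readout is presence or absence of touch response in 120 hpf zebrafish larvae, assessed by brightfield observation after continuous static exposure at 28C. Final vehicle was 0.64% (vol/vol) DMSO.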

Read-out in test [7]: organic anion transporter (SLCO1B1), SLCO1B1 (gene 10599)
Briefly: CLD_SLCO1B1_6hr: CellzDirect (CLD) Gene Expression Assay for organic anion transporter (SLCO1B1) at 6 hours (AID 2283668).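 Also: active means mRNA induction above DMSO baseline.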 Summed up: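 SLCO1B1 mRNA induction measured 6 h after dosing by quantitative nuclease protection with chemiluminescent read-out, in human primary hepatocyte cultures given chemicals at several concentrations (vehicle 0.2% DMSO). Increase over DMSO baseline fitted; morphology-based cytotoxicity annotated yes/no.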

The nature of test [8]: CLD_ACTIN_24hr: CellzDirect (CLD) Gene Expression Assay for Baseline Control (Actin) at 24 hours (AID 2283670). The essentials:
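This 24 h qNPA (S1 nuclease protection, chemiluminescence) actin transcript readout in cultured human liver primary cells serves as baseline control. Signal is fitted upward relative to 0.2% DMSO; chemicals tested at multiple concentrations across two donor preparations.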

Read-out in test [9]: Cytochrome P450 (CYP24A1_1), CYP24A1 (gene 1591)
Kind of test: LTEA_HepaRG_CYP24A1_1: Life Technologies and Expression Analysis (LTEA) Assay for Cytochrome P450 (CYP24A1_1) using HepaRG (AID 2283671; active = hit-call score of the fitted dose curve at least 0.9, where 1 is the maximum; inactive = score below 0.9). Conditions: mRNA level, 48 h; actives raise or lower the signal. The essentials: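 Cultures of human HepaRG were treated in duplicate for 48 h (0.5% DMSO vehicle, highest dose 100 uM). CYP24A1 mRNA by qRT-PCR, normalized to ACTB, GAPDH, POLR2A.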

Read-out in test [10]: glucuronosyltransferase (UGT1A1), UGT1A1 (gene 54658)
Kind of test: CLD_UGT1A1_6hr: CellzDirect (CLD) Gene Expression Assay for glucuronosyltransferase (UGT1A1) at 6 hours (AID 2283672). The essentials:
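UGT1A1 mRNA induction, read by quantitative nuclease protection assay, 6 h after dosing primary human hepatocytes (two donors, 0.2% DMSO vehicle). Gain of signal fitted relative to vehicle.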

Read-out in test [11]: xenobiotic metabolism (CYP1A1), CYP1A1 (gene 1543)
Briefly: CLD_CYP1A1_24hr: CellzDirect (CLD) Gene Expression Assay for xenobiotic metabolism (CYP1A1) at 24 hours (AID 2283673). The essentials: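 Transcript levels were read at 24 h by qNPA chemiluminescence in human liver primary cells. Cells got daily fresh dosing at multiple concentrations (vehicle 0.2% DMSO). Induction fitted upward against DMSO; phase-contrast cytotoxicity annotated.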

Read-out in test [12]: ABC Transporter (ABCB11), ABCB11 (gene 8647)
Kind of test: CLD_ABCB11_6hr: CellzDirect (CLD) Gene Expression Assay for ABC Transporter (ABCB11) at 6 hours (AID 2283675).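 Also: hits raise ABCB11 mRNA level so AC50 marks induction.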 The essentials:
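Read-out was ABCB11 mRNA gain of signal by quantitative nuclease protection assay, relative to 0.2% DMSO vehicle, 6 h post-dose. Cells were primary human hepatocytes from two donors, treated across multiple concentrations; phase-contrast cytotoxicity noted yes/no.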

Read-out in test [13]: ABC Transporter (ABCB1), ABCB1 (gene 5243)
Briefly: CLD_ABCB1_6hr: CellzDirect (CLD) Gene Expression Assay for ABC Transporter (ABCB1) at 6 hours (AID 2283659).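 Also: hits raise ABCB1 transcript above the DMSO vehicle baseline.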 The essentials:
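ABCB1 transcript measured by quantitative nuclease protection assay, chemiluminescent read-out, 6 h after dosing human hepatocyte cultures (0.2% DMSO vehicle, daily redosing). Activity fitted as increase over DMSO baseline; cytotoxicity flagged by phase-contrast morphology.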

Test [14] deals with Thyroperoxidase (TPO), gene 54314. Briefly: CCTE_Simmons_AUR_rTPO: CCTE's Amplex UltraRed Assay for Thyroperoxidase (TPO) Inhibition, Simmons Lab (AID 2283662).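 Also: potency for loss of signal meaning inhibition of peroxidase activity.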 The essentials:
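Rat thyroid microsomes (5 ug protein) with 25 uM Amplex UltraRed and 300 uM H2O2 in 200 mM phosphate buffer, 30 min at 37C in dark; fluorescence 544/590 nm. Eight concentrations, 5 nM–87.5 uM final, 0.5% DMSO, triplicate biological replicates.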

Test [15] is described as follows: CCTE_Simmons_CellTiterGLO_HEK293T: Viability Assessment in CCTE's Assays for Thyroperoxidase (TPO) Inhibition, Simmons Lab (AID 2283665). Summed up: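 Cells were seeded overnight, then exposed to an eight-point series up to 87.5 uM final for 24 hours. CellTiter-Glo reagent was added and luminescence read after 20 min, giving ATP-based viability versus DMSO.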
Read-out in test [16]: sulfotransferase (SULT2A), SULT2A1 (gene 6822)
Kind of test: CLD_SULT2A_6hr: CellzDirect (CLD) Gene Expression Assay for sulfotransferase (SULT2A) at 6 hours (AID 2283669).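 Also: hits raise transcript level above the DMSO vehicle baseline.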 The essentials: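 Measured 6 h after dosing, SULT2A1 mRNA in human hepatocyte lysates was quantified by S1 nuclease protection with chemiluminescent detection. Increases fitted against 0.2% DMSO vehicle baseline; phase-contrast cytotoxicity recorded yes/no.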

Read-out in test [17]: xenobiotic metabolism (CYP1A1), CYP1A1 (gene 1543)
Kind of test: CLD_CYP1A1_6hr: CellzDirect (CLD) Gene Expression Assay for xenobiotic metabolism (CYP1A1) at 6 hours (AID 2283661).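 As to AC50: potency for transcript induction above DMSO vehicle baseline.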 Summed up: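 Read-out 6 h post-dose: qNPA chemiluminescent quantitation of transcript induction against 0.2% DMSO. Cells were cultured primary human hepatocytes from two separate donor preparations; phase-contrast morphology annotated apparent cytotoxicity.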

Read-out in test [18]: xenobiotic metabolism (CYP1A2), CYP1A2 (gene 1544)
Briefly: CLD_CYP1A2_6hr: CellzDirect (CLD) Gene Expression Assay for xenobiotic metabolism (CYP1A2) at 6 hours (AID 2283663). Summed up: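 mRNA levels quantified by quantitative nuclease protection assay with chemiluminescence, 6 h after dosing human primary hepatocyte cultures (two donors) across several concentrations, vehicle 0.2% DMSO. Induction fitted upward versus DMSO; phase-contrast cytotoxicity annotated.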

Sequence of Broad substrate specificity ATP-binding cassette transporter ABCG2 (Homo sapiens) (Q9UNQ0 whole entry, looked up): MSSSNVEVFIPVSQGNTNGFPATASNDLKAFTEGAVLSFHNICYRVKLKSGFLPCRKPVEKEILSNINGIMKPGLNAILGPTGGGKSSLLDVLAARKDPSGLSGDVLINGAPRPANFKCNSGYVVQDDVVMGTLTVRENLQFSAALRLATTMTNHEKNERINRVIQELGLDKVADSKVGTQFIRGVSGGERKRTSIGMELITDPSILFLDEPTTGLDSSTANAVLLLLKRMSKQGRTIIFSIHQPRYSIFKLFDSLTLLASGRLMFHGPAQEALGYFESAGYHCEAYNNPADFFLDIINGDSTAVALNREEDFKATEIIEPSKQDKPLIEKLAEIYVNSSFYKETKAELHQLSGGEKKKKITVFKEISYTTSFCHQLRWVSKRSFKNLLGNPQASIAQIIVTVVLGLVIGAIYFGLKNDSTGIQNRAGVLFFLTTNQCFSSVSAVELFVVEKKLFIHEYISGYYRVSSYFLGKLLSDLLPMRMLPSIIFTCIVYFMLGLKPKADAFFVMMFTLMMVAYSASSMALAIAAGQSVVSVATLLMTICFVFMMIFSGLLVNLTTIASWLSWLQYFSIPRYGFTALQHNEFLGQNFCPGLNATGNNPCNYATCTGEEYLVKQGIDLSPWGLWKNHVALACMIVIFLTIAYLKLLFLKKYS

On to `CC[C@H](C)[C@H]1O[C@]2(C=C[C@@H]1C)C[C@@H]1C[C@@H](C/C=C(\C)[C@@H](O[C@H]3C[C@H](OC)[C@@H](O[C@H]4C[C@H](OC)[C@@H](NC)[C@H](C)O4)[C@H](C)O3)[C@@H](C)/C=C/C=C3\CO[C@@H]4[C@H](O)C(C)=C[C@@H](C(=O)O1)[C@]34O)O2`, for which the outcome in test [1], in test [3], in test [5], in test [8], in test [9] and in test [10] was inactive. The compound was called inactive in test [11] and in test [12]. For the same compound, the AC50 in [2] is 5 µM (active); in [4] it was 29.5 µM (active); in test [6] it was 0.0479 µM (active); in test [7], 30.7 µM (active).

Turning to `S=C1NCCN1`, the compound was classed as inactive in test [1], in test [13], in [4], in [15], in [5] and in test [6]. Besides, the call in [7], in test [8] and in test [12] was inactive. Besides, the AC50 in test [14] is 6.05 µM (active).

`CNC(=O)ON=C(C)SC`: the outcome in test [1], in test [13], in test [4], in [5], in test [16] and in [8] was inactive. Also, the call in test [10] and in test [12] was inactive.

Turning to `CC(C)N(C(=O)SCC(Cl)=C(Cl)Cl)C(C)C`, the compound was called inactive in test [1], in test [13], in test [4], in test [5], in [6] and in test [7]. The call in test [16], in test [10], in [11] and in [12] was inactive.

Take `CCOP(=S)(OCC)SCCSCC`: the compound was called inactive in test [1], in test [13], in test [4], in [6], in [16] and in [8]. Besides, the compound was classed as inactive in test [10] and in test [12].

As to `CCC(=O)Nc1ccc(Cl)c(Cl)c1`, the compound was called inactive in test [1], in test [13], in [15], in test [5], in test [6] and in test [10]. Also, in [12], the compound was classed as inactive. Moreover, in [14], the half-maximal activity concentration (AC50) was 36 µM (active).

With `CCC(CC)Nc1c([N+](=O)[O-])cc(C)c(C)c1[N+](=O)[O-]`, the outcome in [1], in test [13], in test [17], in [18], in test [6] and in test [7] was inactive. For the same compound, the result in [16], in test [10] and in test [12] was inactive.

On to `CCCSP(=O)(OCC)SCCC`, for which the outcome in [1], in test [4], in [15], in test [7], in test [16] and in [10] was inactive. Further, the call in test [12] was inactive. Further, the figures for the AC50 in test [17] and in [14] were 1.9 µM (active) and 19.4 µM (active), respectively.
